Compounds with a hit are over-represented: about 2.4% of the library has one in this group of screens.
D2 ag-1: HTS Assay for Allosteric Agonists of the Human D2 Dopamine Receptor: Primary Screen for Agonists; D(2) dopamine receptor (Homo sapiens), P14416; HEK293 T-REx D2 cells, calcium flux agonist mode; activation, % at 2 µM; 340,000 tested, 0.53% active; AID 485358, 2010;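 active means activation over 3 SD above normal in the single-dose calcium agonist read, cut at about 30% in these data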; further: 0% is about no effect
Target sequence (P14416 whole entry, looked up): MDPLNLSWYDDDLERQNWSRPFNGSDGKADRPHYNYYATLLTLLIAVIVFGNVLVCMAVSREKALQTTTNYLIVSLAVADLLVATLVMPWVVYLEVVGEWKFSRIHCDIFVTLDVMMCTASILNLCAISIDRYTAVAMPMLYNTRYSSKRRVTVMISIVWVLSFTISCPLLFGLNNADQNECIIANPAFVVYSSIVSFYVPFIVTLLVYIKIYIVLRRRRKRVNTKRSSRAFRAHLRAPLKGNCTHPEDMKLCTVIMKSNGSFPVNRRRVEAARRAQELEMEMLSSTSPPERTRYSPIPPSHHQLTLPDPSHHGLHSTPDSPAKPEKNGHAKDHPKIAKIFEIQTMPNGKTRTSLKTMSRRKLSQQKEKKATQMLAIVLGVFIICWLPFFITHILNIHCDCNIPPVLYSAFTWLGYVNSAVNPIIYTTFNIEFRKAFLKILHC
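HEK293 Trex D2 cells, tetracycline-induced, o/n 30 C 5% CO2; no-wash Ca dye, RT 30–90 min; 10-cycle baseline, 23 nl cpd added, kinetic Ca read 180 s; agonist hits = positive Ca response.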
D2 PAM-1: Beta-Arrestin HTS for Positive Allosteric Modulators of the Human D2 Dopamine Receptor: Potentiators; D(2) dopamine receptor (Homo sapiens), P14416; DiscoveRx D2 beta-arrestin cells, luminescence, 90 min; 100% = 57 uM dopamine signal; potentiation, % (concentration not given with the values); 360,000 tested, 0.23% active; in the data active means potentiation above about 50%; inconclusive means mostly about 30% to 49%
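PathHunter D2 cells, attached overnight at 37 deg C, received compound in DMSO plus dopamine at EC20 (50 nM final) for 90 min at 37 deg C. Beta-arrestin recruitment was read as luminescence after 1 h with detection reagent at ambient temperature.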
D2 PAM-2: HTS Assay for Positive Allosteric Modulators of the Human D2 Dopamine Receptor: Primary Screen for Potentiators; 340,000 tested, 0.34% active; AID 485347, 2010; HEK293 T-REx D2, calcium flux, EC20 dopamine potentiation; potentiation, % at 10 µM;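 active means potentiation over 3 SD above the plate norm, cut at about 30% in these data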; further: 0% is about no effect
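Tetracycline-induced HEK293 T-REx cells force-coupled to calcium signalling expressed D2; compounds were pin-added after a 10 s baseline, read kinetically 180 s, then an EC20 dopamine challenge followed with a further 180 s calcium read.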
D2 antagonist: HTS Assay for Allosteric Antagonists of the Human D2 Dopamine Receptor: Primary Screen for Antagonists; D(2) dopamine receptor (Homo sapiens), P14416; HEK293 TREx D2 cells, calcium flux, dopamine EC80; inhibition, % at 10 µM; 340,000 tested, 2% active; in the data active means inhibition above about 30%; inactive means below that, where a call was filed; further: 0% is about no effect
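Read-out: kinetic calcium fluorescence (1 cycle/s) in inducible HEK293 T-REx D2 cells after an EC80 dopamine addition that followed 180 s compound preincubation. Loss of the dopamine response indicates antagonism.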
D2 ag-2: Beta-Arrestin HTS for Positive Allosteric Modulators of the Human D2 Dopamine Receptor: Agonists | D(2) dopamine receptor (Homo sapiens), P14416 | DiscoveRx PathHunter D2 beta-arrestin, luminescence, 90 min; 100% = 57 uM dopamine signal | activation, % (test concentration not listed) | 360,000 tested, 0.084% active | AID 624465, 2012; in the data active means activation above about 40%; inconclusive means between about 15% and that limit
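DiscoveRx PathHunter D2 beta-arrestin cells (2,100/well) attached overnight, then compound-stimulated 90 min at 37 C in HBSS/10 mM HEPES/0.1% Tween-20 buffer; beta-galactosidase complementation read by luminescence after 1 h at ambient temperature. Dopamine 57 uM final (EC100) as control.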
An asterisk follows results filed as active; ? = inconclusive; nt = no result shown.

SMILES	D2 ag-1	D2 PAM-1	D2 PAM-2	D2 antagonist	D2 ag-2
CN1CCC(=C2c3ccccc3CC(=O)c3sccc32)CC1	1.5	-26.7	9.7	7.9	-2.8
Cc1cc(C(=O)CSc2nc3ccccc3c(=O)[nH]2)c(C)n1C	-0.3	-7.7	38.6*	-10.0	-1.2
CCCc1nnc(SCC(=O)N2CCCCC2C)n1CC1CCCO1 (stereo not given)	nt	-7.3	37.1*	nt	-2.7
Cc1nn(Cc2ccc(F)cc2)c2sc(C(=O)Nc3nccs3)cc12	-1.4	?	-0.4	-5.7	?
COc1ccccc1NC(=O)Nc1nc(C(N)C2CCCCC2)cs1 (stereo not given)	nt	-20.3	nt	nt	2.2
NC(=O)c1c(NC(=O)c2ccccc2)sc2c1CCN(Cc1ccccc1)C2	44.0*	-7.4	-6.9	6.5	-1.0
Cc1ccc(C)n1-c1ccc(C(=O)NC2CCN(Cc3ccccc3)CC2)cc1	0.0	-40.6	-35.1	84.8*	-3.1
Cc1ccc(C)c(N2CCN(C(=O)c3cc4c(=O)n(Cc5ccco5)ccc4nc3C)CC2)c1	0.7	nt	9.2	nt	nt
CCC(C(=O)NC1CCCCC1)n1nc(C)c2sc3ccccc3c2c1=O (stereo not given)	nt	nt	-1.6	nt	nt
COc1ccc(/C=C/CN2CCCC(CCC(=O)NCc3ccc(F)c(F)c3)C2)cc1 (stereo not given)	0.2	-15.4	-15.2	-45.2	-0.6
COc1ccccc1/C=C/CN1CCC(Oc2cc(C(=O)NC3CC3)ccc2OC)CC1	-0.8	0.7	-20.5	59.2*	-5.1
CCOc1cc(C2c3c(-c4cc(C)ccc4O)n[nH]c3C(=O)N2CCCOC(C)C)ccc1O (stereo not given)	-0.2	nt	-11.5	nt	nt
COc1cccc(NS(=O)(=O)c2ccc(Br)s2)c1	-0.2	-7.9	7.6	33.7*	-0.3
CSc1ccc(CN2CCN(CC=C(C)C)C(CCO)C2)cc1 (stereo not given)	-0.4	-11.8	-21.7	33.0*	-4.0
Cc1ccc(CNc2nc3ccccc3n3c(C)nnc23)cc1	1.1	nt	-9.1	nt	nt
CCOc1ccc2cc(S(=O)(=O)n3ccnc3C)ccc2c1	-0.1	-3.7	36.6*	-5.4	-2.7
Cc1ccc(NC(=O)Cn2c(C)cc(C)c(C#N)c2=O)cc1F	nt	nt	-8.4	nt	nt
COCCSc1nnc(NC(=O)c2ccc([N+](=O)[O-])cc2)s1	nt	0.4	10.8	nt	-2.4
CCN(CC)CCNC(=O)c1cc2c(-c3ccc(Cl)cc3)nn(C)c2s1	6.5	10.5	-14.0	2.3	0.4
CN1CCc2ccccc2Cc2[nH]c3ccccc3c2CC1	0.8	-31.1	-18.3	72.0*	-2.0
COCc1cc(C)nc2c1C(=O)NC(c1ccc(F)cc1)N2Cc1ccccc1 (stereo not given)	0.1	nt	0.6	nt	nt
CCOc1cc(/C=N/NC(=O)c2nnn(-c3nonc3N)c2C)ccc1OCc1ccc(F)cc1	0.7	0.6	8.8	-6.7	7.8
CC1(C(=O)NNC(=O)c2ccc([N+](=O)[O-])cc2)CC1(Br)Br (stereo not given)	0.1	-27.9	3.5	37.1*	-5.1
Cc1cccc(C(=O)Nc2ccc3nc(SCC(=O)N4CCCC4)sc3c2)c1	-0.3	nt	10.0	nt	nt
Cc1cccc(NC(=O)c2cccc(N3CCCS3(=O)=O)c2)c1	-0.1	nt	-2.6	nt	nt
SMILES	D2 ag-1	D2 PAM-1	D2 PAM-2	D2 antagonist	D2 ag-2
COc1ccc(C(=O)NCCc2cnc[nH]2)cc1OC	-0.6	-18.1	19.3	34.9*	-7.8
Cc1cc(C)cc(NC(=O)C2CCN(S(=O)(=O)c3ccc4[nH]c(=O)ccc4c3)CC2)c1	-0.3	-9.2	-16.3	31.2*	2.5
COc1cc(NC(=O)c2nn(-c3ccc(F)cc3)c(=O)n(C)c2=O)cc(OC)c1OC	-1.2	nt	-4.0	nt	nt
Cc1ccc(C(c2cc(Cl)c3cccnc3c2O)N2CCN(C)CC2)cc1 (stereo not given)	0.5	-17.9	-2.2	38.6*	-19.0
O=c1c2c3c(sc2n(Cc2cc(=O)n4ccccc4n2)c(=O)n1-c1ccccc1)CCC3	nt	nt	-9.7	nt	nt
O=C(CC1COc2ccccc2O1)NCc1ccccc1 (stereo not given)	-0.5	-1.9	-6.4	3.5	-2.2
